# Reference: PubChem BioAssay (EPA / NIEHS)
# Calls of active or inactive are those of the source. Rule for the calls: active = hit-call score of the fitted dose curve at least 0.9, where 1 is the maximum; inactive = score below 0.9.
# Read-out: Interleukin 17F (IL17F), IL17F (gene 112744)
# Assay: BSK_BT_xIL17F: BioMAP Diversity Plus: BT Assay for Interleukin 17F (IL17F) Biomarker Activity (AID 2284243)
# Settings: primary human B cells with PBMC
# Protocol: BSK_BT is a cell-based, multiplexed-readout assay that uses B cell and peripheral blood mononuclear cells, a human vascular primary cell co-culture, with measurements taken at 24 hours after chemical dosing in a microplate: 96-well plate.BSK_BT_xIL17F is an assay component measured in the BSK_BT assay. It measures secreted IL-17F related to regulation of gene expression using LumineX xMAP technology.Data from the assay component BSK_BT_xIL17F was analyzed at the endpoint, BSK_BT_xIL17F, in the positive analysis fitting direction relative to DMSO as the negative control and baseline of activity. Using a type of cytokine quantitation reporter, gain or loss-of-signal activity can be used to understand protein changes. To generalize the intended target to other relatable targets, this assay endpoint is annotated to the 'cytokine' intended target family, where the subfamily is 'interleukins'.
# The levels of cell surface (or secreted, indicated by the prefix "s") biomarker endpoints were measured by ELISA. Overt cytotoxicity to cells in confluent adherent cultures (all systems other than the BT system) was assessed by measuring total protein levels using sulforhodamine B (SRB) staining in parallel cultures at the time of biomarker measurements, indicated as SRB endpoints. For proliferation assays for adherent cell types, individual cell types are cultured at sub-confluence and relative cell numbers quantified by SRB staining at time points optimized for each system (48 h: 3C and CASM3C systems; 72 h: BT and HDF3CGF systems; 96 h: SAg system). SRB was performed by staining cells with 0.1% SRB after fixation with 10% TCA and reading wells at 560 nm.Viability and proliferation of PBMC (T cells) was quantified by Alamar Blue reduction for the SAg and BT systems. For PBMC viability (referred to as PBMC Cytotoxicity within the assay endpoint names), cells were plated (75,000/well in a 96-well plate) and then chemical samples added for 1 h before addition of activators, SEB and TSST-1 (20 ng/mL final concentration each). Cells were incubated for 90 h. Then, Alamar Blue (20 uL/well) (Invitrogen, Cat DAL1100) was added for 6 h, and the plates were read with a fluorescence microplate reader at 546/580 nm (excitation/emission). For PBMC proliferation, cells were plated and activated as above but incubated for only 16 h prior to addition of Alamar Blue. Plates were read after 6 h.
Compound,outcome,AC50
CN(CCOc1ccc(CC2SC(=O)NC2=O)cc1)c1ccccn1 (stereo not drawn),inactive,
CC(C)(COC(=O)c1ccccc1)COC(=O)c1ccccc1,inactive,
O=C=NC1CCC(CC2CCC(N=C=O)CC2)CC1 (stereo not drawn),inactive,
CCc1c(C)cc(N)c(CC)c1N,inactive,
C#C[C@]1(O)CC[C@H]2[C@@H]3CCC4=Cc5oncc5C[C@]4(C)[C@H]3CC[C@@]21C,,25.3 µM (active)
CC(C)Oc1ccccc1O,inactive,
CCCCCCCCCC=O,inactive,
CCCCCCCCCCCCCCCCCC(=O)OCC(CC)CCCC (stereo not drawn),inactive,
CC(=O)/C=C/C1=C(C)CCCC1(C)C,inactive,
CCn1c2ccccc2c2cc(N)ccc21,inactive,
Nc1cc([N+](=O)[O-])ccc1Cl,inactive,
C=C[Si](OCC)(OCC)OCC,inactive,
c1ccc2sc(SN(C3CCCCC3)C3CCCCC3)nc2c1,inactive,
O=C1OC2(c3cc(Br)c(O)c(Br)c3Oc3c2cc(Br)c(O)c3Br)c2c(Cl)c(Cl)c(Cl)c(Cl)c21,inactive,
CCCCC(CC)COC(=O)/C=C\C(=O)OCC(CC)CCCC (stereo not drawn),inactive,
O=P(c1ccccc1)(c1ccccc1)c1ccccc1,inactive,
CNC[C@H](O)c1cccc(O)c1,inactive,
COC(=O)c1ccc(C)cc1,inactive,
CCCCC(CC)COCCC#N (stereo not drawn),inactive,

Compound,outcome,AC50
O=C(O)C[C@H](O)C[C@H](O)/C=C/c1c(C2CC2)nc2ccccc2c1-c1ccc(F)cc1,,3.26 µM (active)
CC1CCC(C(C)CS)CC1S (stereo not drawn),inactive,
O=[N+]([O-])c1cc(C(F)(F)F)ccc1Cl,inactive,
O=C(O)c1cn(C2CC2)c2cc(N3CCNCC3)c(F)cc2c1=O,inactive,
BrC1CCC(Br)C(Br)CCC(Br)C(Br)CCC1Br (stereo not drawn),,25 µM (active)
CC(C)c1ccc(C(C)C)cc1,inactive,
CC(=O)Nc1ccccc1O,inactive,
Cc1ccc2n[nH]nc2c1,inactive,
O=C1CCCCCCCCCCCCCCO1,,31.2 µM (active)
c1ccc2c(c1)c1cccc3ccc4cccc2c4c31,,20 µM (active)
C=C(C)C(=O)O[C@H]1C[C@@H]2CC[C@@]1(C)C2(C)C,inactive,
CCCCC/C=C/C=C/C=O,,30.7 µM (active)
CC(=O)O[C@]1(C(C)=O)CC[C@H]2[C@@H]3C[C@H](C)C4=CC(=O)CC[C@]4(C)[C@H]3CC[C@@]21C,,10 µM (active)
O=C(O)c1cn(-c2ccc(F)cc2)c2cc(N3CCNCC3)c(F)cc2c1=O,inactive,
CCCCCCCCC=O,inactive,
Cc1ccc(O)c(C(C)(C)C)c1,inactive,
Cc1ccc(Nc2ccc(O)c3c2C(=O)c2ccccc2C3=O)cc1,inactive,
CC1COc2ccccc2N1C(=O)C(Cl)Cl (stereo not drawn),inactive,
N#Cc1ccc(CC(=NNC(=O)Nc2ccc(OC(F)(F)F)cc2)c2cccc(C(F)(F)F)c2)cc1,inactive,
